Reference: PubChem BioAssay (Tox21)
Results filed as inconclusive are left out. Activity calls are given as the source filed them. Unless noted, the call rests on the fitted dose curve.

Tests used:
[1] = qHTS assay to identify small molecule antagonists of the estrogen related receptor signaling pathway with the pleiotropic PPARgamma coactivator (PGC) from Tox21 10K library - cell viability counter screen (AID 1224840; active means well fitted cell-killing curve with a large enough effect in the repeat runs, not every such curve was filed as active; further: nearly all actives have a fitted effect of over 40% in size); conditions: PGC/ERR reporter cells viability, CellTiter-Fluor, 17.5 h; series mostly up to 92.4 µM
In short: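 Fluorescence read-out of CellTiter-Fluor viability reagent, added after cells had been exposed to compound in DMSO for 17.5 h at 37 C; 30 min development at 37 C/5% CO2. Cells: PGC/ERR line, 2,000/well.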

[2] = molecular target: Thyrotropin receptor (Homo sapiens) (UniProt P16473); experiment: qHTS assay to identify small molecule agonists of the thyroid stimulating hormone receptor (TSHR) signaling pathway (AID 1224843); conditions: TSHR-HEK293 cells, cAMP HTRF, agonist mode, 30 min; series mostly up to 92.4 µM; further: nearly all actives have a fitted effect of over 45% in size
In short: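 Agonist activity read as cAMP rise via d2/cryptate HTRF competition, 1 h room-temperature detection, in HEK293 cells expressing TSHR. Fifteen-point titrations, each run in triplicate, with a 30 min room-temperature incubation beforehand.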

[3] = qHTS assay to identify small molecule agonists of the hypoxia (HIF-1) signaling pathway - cell viability counter screen (AID 1224844); conditions: HRE-bla ME-180 viability, CellTiter-Glo luminescence, 17 h; series mostly up to 76.8 µM; further: nearly all actives have a fitted effect of over 50% in size
In short: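 CellTiter-Glo luminescence read-out, 30 min RT, taken in the same wells as the beta-lactamase HRE reporter assay; HRE-bla ME-180 cells, 0.5% dialyzed FBS, 17 hr compound treatment at 37C, 5% CO2.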

[4] = qHTS assay to identify small molecule agonists of H2AX (AID 1224845; active means well fitted activation curve with a large enough effect in the signal ratio in the repeat runs, not every such curve was filed as active; the % refers to the signal ratio); conditions: CHO-K1 phospho-H2AX Ser139 HTRF, 3 h; series mostly up to 154 µM
In short: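 Phospho-H2AX Ser139 measured by HTRF (ex 320 nm; em 665 and 620 nm) after 24 hr antibody incubation. Compounds, 15 concentrations, 0.76% DMSO, were applied to CHO-K1 cells for 3hr at 37C before lysis.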

[5] = qHTS assay to identify small molecule agonists of the hypoxia (HIF-1) signaling pathway (AID 1224846; active means well fitted activation curve with a large enough effect in the signal ratio in the repeat runs, not every such curve was filed as active; the % refers to the signal ratio); conditions: HRE-bla ME-180 cells, beta-lactamase ratio, 17 h; series mostly up to 76.8 µM
In short: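 Beta-lactamase FRET read-out (CCF4-AM substrate) from ME-180 cells carrying an HRE-driven bla reporter, after 17 hrs compound exposure at 37C/5% CO2. Cells were seeded at 2,000 per well in 0.5% dialyzed FBS medium and preincubated 5 hrs.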

[6] = qHTS assay to identify small molecule agonists of H2AX - cell viability counter screen (AID 1224847); conditions: CHO-K1 viability, CellTiter-Glo luminescence, 3 h; series mostly up to 154 µM; further: top concentration of the series differs between compounds; nearly all actives have a fitted effect of over 30% in size
In short: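 Viability of CHO-K1 (wild type) cells after 3 hr compound exposure was measured by CellTiter-Glo luminescence.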

[7] = qHTS assay to identify small molecule antagonists of the estrogen related receptor (ERR) signaling pathway from Tox21 library (AID 1224848; active means well fitted inhibition curve with a large enough effect in the repeat runs; further: nearly all actives have a fitted effect of over 50% in size); conditions: ERR reporter cell line, luciferase antagonist mode, 18 h; series mostly up to 92.4 µM
In short: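 Luciferase luminescence (ONE-Glo, 30 min room temperature) was the read-out. Cells of the NTP-supplied ERR line, 2,000 per well, were given 6 h at 37 C before compound addition in DMSO and 18 h exposure at 37 C.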

[8] = qHTS assay to identify small molecule agonists of the estrogen related receptor (ERR) signaling pathway from Tox21 library (AID 1224849); conditions: ERR reporter cell line, ONE-Glo luciferase, 18 h; at 92.4 µM (top of the series) unless noted; further: nearly all actives have a fitted effect of over 15% in size
In short: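 Luminescence readout (ONE-Glo, 30 min RT) after 18 h compound exposure at 37 C of NTP-supplied ERR reporter cells; cells were plated 6 h before compound addition by pin tool.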
On the % scale 0 is the no-effect control and ±100 the full control effect.

Thyrotropin receptor (Homo sapiens), sequence (P16473 whole entry, looked up): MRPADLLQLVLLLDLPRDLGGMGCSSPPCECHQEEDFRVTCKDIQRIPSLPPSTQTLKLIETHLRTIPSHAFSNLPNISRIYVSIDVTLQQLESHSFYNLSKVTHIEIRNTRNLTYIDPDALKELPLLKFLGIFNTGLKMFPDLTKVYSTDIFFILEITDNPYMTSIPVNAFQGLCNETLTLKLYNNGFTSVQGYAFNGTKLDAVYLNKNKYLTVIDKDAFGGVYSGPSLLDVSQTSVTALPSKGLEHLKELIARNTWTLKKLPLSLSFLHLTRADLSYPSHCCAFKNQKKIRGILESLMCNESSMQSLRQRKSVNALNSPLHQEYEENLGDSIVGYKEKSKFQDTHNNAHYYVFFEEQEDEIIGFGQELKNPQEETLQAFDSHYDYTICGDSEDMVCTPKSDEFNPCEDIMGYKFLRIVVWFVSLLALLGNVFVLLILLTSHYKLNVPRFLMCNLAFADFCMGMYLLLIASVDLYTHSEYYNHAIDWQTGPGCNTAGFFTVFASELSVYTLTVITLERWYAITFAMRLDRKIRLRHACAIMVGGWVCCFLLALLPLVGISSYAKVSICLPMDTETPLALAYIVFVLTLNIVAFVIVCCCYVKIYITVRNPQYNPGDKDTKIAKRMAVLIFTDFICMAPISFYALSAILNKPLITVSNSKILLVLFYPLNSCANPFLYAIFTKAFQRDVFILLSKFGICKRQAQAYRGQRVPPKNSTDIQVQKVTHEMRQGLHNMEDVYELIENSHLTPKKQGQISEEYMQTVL

CCCCCCCCCOC(=O)CCCCC(=O)OCCCCCCC
inactive: outcome [1] | outcome [2] | outcome [3] | outcome [4] | outcome [5] | outcome [6]

CCCCCC/C=C/C(=O)OC
inactive: outcome [1] | outcome [2] | outcome [3] | outcome [4] | outcome [5] | outcome [6]

CCOCCOCC
inactive: outcome [1] | outcome [2] | outcome [3] | outcome [4] | outcome [5] | outcome [6]

COc1cc2c(cc1OC)CN(C(=O)[C@H](C)N[C@@H](CCc1ccccc1)C(=O)O)[C@H](C(=O)O)C2
inactive: outcome [1] | outcome [2] | outcome [3] | outcome [5] | outcome [6]

Cc1c(NC(=O)c2cccnc2)c(=O)n(-c2ccccc2)n1C
inactive: outcome [1] | outcome [2] | outcome [3] | outcome [4] | outcome [6]

O=C1CCCCO1
inactive: outcome [1] | outcome [2] | outcome [3] | outcome [4] | outcome [5] | outcome [6]

O=C1CCC(=O)N1Cl
inactive: outcome [1] | outcome [2] | outcome [3] | outcome [4] | outcome [5] | outcome [6]

OCC(O)CN1CCN(c2ccccc2)CC1 (stereo not drawn)
inactive: outcome [1] | outcome [2] | outcome [3] | outcome [4] | outcome [6]

Cc1ccnc(N)c1
inactive: outcome [1] | outcome [2] | outcome [3] | outcome [5] | outcome [6]

CCO
inactive: outcome [1] | outcome [2] | outcome [4] | outcome [5] | outcome [6]

O=S(=O)(O)c1ccc2c(N=Nc3ccc(S(=O)(=O)O)c4ccccc34)c(O)c(S(=O)(=O)O)cc2c1
inactive: viability change, negative = cytotoxic [1] -10.3% [at 8.39 µM] | activation [2] 3.55% [at 8.39 µM] | activity change, negative = cytotoxicity [3] -2.23% [at 6.97 µM] | activation [5] -0.322% [at 7.01 µM] | activity change, negative = cytotoxicity [6] -5.59% [at 14 µM]

CCNC(=O)NCc1cccc(Cl)c1
inactive: outcome [1] | outcome [2] | outcome [4] | outcome [5] | outcome [6]

CCN1CCCC1CN (stereo not drawn)
inactive: outcome [1] | outcome [2] | outcome [3] | outcome [4] | outcome [5] | outcome [6]

CN(C)CC/C=C1/c2ccccc2COc2ccc(CC(=O)O)cc21
inactive: outcome [1] | outcome [2] | outcome [3] | outcome [4] | outcome [5] | outcome [6]

NCCOCCN
inactive: outcome [1] | outcome [2] | outcome [3] | outcome [4] | outcome [5] | outcome [6]

CC12CCC(C1)C(C)(C)C2O (stereo not drawn)
inactive: outcome [1] | outcome [2] | outcome [3] | outcome [4] | outcome [5] | outcome [6]

CCC[C@@H]1C[C@@H](C(=O)N[C@@H]([C@H]2O[C@H](SC)[C@H](O)[C@@H](O)[C@H]2O)[C@@H](C)O)N(C)C1
inactive: outcome [1] | outcome [2] | outcome [3] | outcome [4] | outcome [6]

Fc1ccccc1
inactive: outcome [1] | outcome [2] | outcome [3] | outcome [5] | outcome [6] | Potency [7] | activity change, positive = activation [8] 8.1%

CC(C)COC(=O)c1ccccc1
inactive: outcome [1] | outcome [2] | outcome [3] | outcome [4] | outcome [5] | outcome [6]

CC/C(C)=N\O[Si](C)(O/N=C(\C)CC)O/N=C(\C)CC
inactive: outcome [1] | outcome [2] | outcome [4] | outcome [5] | outcome [6]

COC(=O)c1ccccc1C(=O)O
inactive: outcome [1] | outcome [2] | outcome [3] | outcome [4] | outcome [5] | outcome [6]

CC(=O)CC(=O)Nc1ccc(C)cc1C
inactive: outcome [1] | outcome [2] | outcome [3] | outcome [4] | outcome [5] | outcome [6]

CC1=NN(c2ccc(S(=O)(=O)O)cc2)C(=O)C1
inactive: outcome [1] | outcome [2] | outcome [3] | outcome [5] | outcome [6]

N#Cc1ccccc1O
inactive: outcome [1] | outcome [2] | outcome [4] | outcome [5]

C=CC/C=C/C
inactive: outcome [1] | outcome [2] | outcome [3] | outcome [4] | outcome [5] | outcome [6]

Cc1cc(-c2ccccc2)nnc1NCCN1CCOCC1
inactive: outcome [1] | outcome [2] | outcome [3] | outcome [4] | outcome [6]

CN(C)CCN(C)CCO
inactive: outcome [1] | outcome [2] | outcome [4] | outcome [5]

NCc1ccc(S(N)(=O)=O)cc1
inactive: outcome [1] | outcome [2] | outcome [3] | outcome [4] | outcome [6]

Nc1nnnn1-c1ccccc1
inactive: outcome [1] | outcome [2] | outcome [4] | outcome [5] | outcome [6]

O=C1c2ccccc2C(=O)c2cc(Cl)ccc21
inactive: viability change, negative = cytotoxic [1] 5.77% [at 8.39 µM] | activation [2] -6.72% [at 8.39 µM] | activation (H2AX phosphorylation) [4] 2.59% [at 14 µM] | activation [5] -0.0803% [at 7.01 µM] | activity change, negative = cytotoxicity [6] 4.41% [at 14 µM]

CCCCCCCCCOC(=O)c1ccccc1C(=O)OCCCCCCCCC
inactive: outcome [1] | outcome [2] | outcome [4] | outcome [5] | outcome [6]
